Measurements as given in PubChem BioAssay (NCATS).
Inconclusive results are not listed. Unmarked numbers belong to inactive results. Calls of active or inactive are those of the source. Calls come from the whole dose curve; as a rule, active = well fitted curve in the direction sought with a large enough effect; inconclusive = small, poorly fitted or top-dose-only effect, or another doubt; inactive = no such curve, though single readings can be large; an effect the other way counts as inactive or inconclusive.

Experiments:
[1] = Primary redox qHTS assay for identification of artifact compounds. (AID 1845223); conditions: Amplex Red/HRP redox cycling with DTT, fluorescence; series mostly up to 53.8 µM
Outline: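 Redox-cycling detection via DTT (250 uM final) oxidation coupled to Amplex Red (25 uM)/HRP (250 mU/mL) in HBSS. 15 min preincubation plus 30 min after DTT, room temperature. Ex/Em 525/598 nm; 4-parameter Hill fit against DMSO and 10 uM DA3003.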

[2] = Quantitative High-Throughput drug screen in 47 multiple myeloma cell lines against the NCATS MIPE library collection: FR4_PLB cell viability assay (AID 1918924; note: nearly all actives have a fitted effect of over 35% in size; note: potency is the fitted concentration of half-maximal effect); conditions: FR4_PLB myeloma cells viability, CellTiter-Glo ATP, 48 h; series mostly up to 45.8 µM
Outline: (§1)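 qHTS of the MIPE 4.0 collection: 500 myeloma cells/well, 48 h drug exposure at 37C in 5% CO2, then CellTiter-Glo for 5 min at room temperature before luminescence reading.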

[3] = Quantitative High-Throughput drug screen in 47 multiple myeloma cell lines against the NCATS MIPE library collection: Delta47_JCRB cell viability assay (AID 1918925; note: nearly all actives have a fitted effect of over 45% in size; note: potency is the fitted concentration of half-maximal effect); conditions: Delta47 myeloma viability, CellTiter-Glo ATP, 48 h; series mostly up to 45.8 µM
Outline: as §1

[4] = Quantitative High-Throughput drug screen in 47 multiple myeloma cell lines against the NCATS MIPE library collection: EJM_DSMZ cell viability assay (AID 1918926; note: nearly all actives have a fitted effect of over 30% in size; note: potency is the fitted concentration of half-maximal effect); conditions: EJM myeloma cell viability, CellTiter-Glo ATP, 48 h; series mostly up to 45.8 µM
Outline: as §1

[5] = Quantitative High-Throughput drug screen in 47 multiple myeloma cell lines against the NCATS MIPE library collection: AMO1_DSMZ cell viability assay (AID 1918927; note: nearly all actives have a fitted effect of over 30% in size; note: potency is the fitted concentration of half-maximal effect); conditions: AMO1 myeloma cells viability, CellTiter-Glo ATP luminescence, 48 h; series mostly up to 45.8 µM
Outline: as §1

[6] = Quantitative High-Throughput drug screen in 47 multiple myeloma cell lines against the NCATS MIPE library collection: ARP1_JJKsccF8 cell viability assay (AID 1918928; note: nearly all actives have a fitted effect of over 40% in size; note: potency is the fitted concentration of half-maximal effect); conditions: ARP1 myeloma cells viability, CellTiter-Glo ATP, 48 h; series mostly up to 45.8 µM
Outline: (§2)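 500 cells/well; MIPE 4.0 library pinned in; 48 h, 37 °C, 5% CO2; CellTiter-Glo ATP luminescence. Controls: DMSO = 100% viability, medium only = 0%.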

[7] = Quantitative High-Throughput drug screen in 47 multiple myeloma cell lines against the NCATS MIPE library collection: ARD_JJKsccE7 cell viability assay (AID 1918929; note: potency is the fitted concentration of half-maximal effect); conditions: ARD myeloma cell line viability, CellTiter-Glo, 48 h; series mostly up to 45.8 µM
Outline: as §1

[8] = Quantitative High-Throughput drug screen in 47 multiple myeloma cell lines against the NCATS MIPE library collection: Karpas620_DSMZ cell viability assay (AID 1918959); conditions: Karpas620 myeloma viability, CellTiter-Glo ATP luminescence, 48 h; series mostly up to 45.8 µM; note: nearly all actives have a fitted effect of over 30% in size; note: potency is the fitted concentration of half-maximal effect
Outline: as §1

[9] = Quantitative High-Throughput drug screen in 47 multiple myeloma cell lines against the NCATS MIPE library collection: KMM1_JCRB cell viability assay (AID 1918960); conditions: KMM1 myeloma viability, CellTiter-Glo ATP luminescence, 48 h; series mostly up to 45.8 µM; note: nearly all actives have a fitted effect of over 30% in size; note: potency is the fitted concentration of half-maximal effect
Outline: as §2

[10] = Quantitative High-Throughput drug screen in 47 multiple myeloma cell lines against the NCATS MIPE library collection: Karpas417_ECACC cell viability assay (AID 1918961); conditions: Karpas417 myeloma viability, CellTiter-Glo ATP luminescence, 48 h; viability (% of DMSO): at 45.8 µM (top of the series); note: potency is the fitted concentration of half-maximal effect
Outline: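 Luminescent ATP measurement with CellTiter-Glo gives viability, scaled between DMSO-only wells (100%) and media-only wells (0%). Cells, 500 per well, faced library compounds for 48 hours at 37C.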

Row | SMILES | Potency [1] | Potency [2] | Potency [3] | Potency [4] | Potency [5] | Potency [6] | Potency [7] | Potency [8] | Potency [9] | Potency [10]
1 | COc1cccc2c(NCc3ccccc3)nc(-n3c(N)nc4ccccc43)nc12 | inactive | 6.62 µM (active) | 2.96 µM (active) | 6.62 µM (active) | 1.05 µM (active) | 7.43 µM (active) | 4.69 µM (active) | 1.48 µM (active) | 1.66 µM (active) | 
2 | NC(=O)Nc1cc(-c2cccc(F)c2)sc1C(=O)N[C@H]1CCCNC1 | inactive | 0.0833 µM (active) | 0.105 µM (active) | 0.296 µM (active) | 0.662 µM (active) | 3.72 µM (active) | 0.526 µM (active) | 3.72 µM (active) | 0.187 µM (active) | 0.0833 µM (active)
3 | N#CCNC(=O)c1ccc(-c2ccnc(Nc3ccc(N4CCOCC4)cc3)n2)cc1 | inactive | 20.9 µM (active) | 9.35 µM (active) | 11.8 µM (active) |  | 16.6 µM (active) | inactive |  | inactive | 
4 | O=C(Nc1cn[nH]c1-c1nc2ccc(CN3CCOCC3)cc2[nH]1)NC1CC1 | inactive | 2.35 µM (active) | 1.48 µM (active) | 1.87 µM (active) |  | 4.18 µM (active) |  | 5.26 µM (active) | 2.96 µM (active) | 
5 | CCS(=O)(=O)c1cccc(-c2cc(C(=O)NC3CCN(C)CC3)c(C)c3[nH]c4ncc(C)cc4c23)c1 | inactive | 2.35 µM (active) | 0.662 µM (active) |  | 9.35 µM (active) | 2.09 µM (active) | 3.32 µM (active) | 1.66 µM (active) | 2.96 µM (active) | 
6 | CC(C)c1cc(C(=O)N2Cc3ccc(CN4CCN(C)CC4)cc3C2)c(O)cc1O | inactive | 0.296 µM (active) | 0.296 µM (active) | 1.48 µM (active) | 0.132 µM (active) | 0.209 µM (active) |  | 0.166 µM (active) | 0.105 µM (active) | 
7 | C[C@@H](Oc1cc(-c2cnn(C3CCNCC3)c2)cnc1N)c1c(Cl)ccc(F)c1Cl | inactive | 18.7 µM (active) | 2.09 µM (active) | 18.7 µM (active) | 18.7 µM (active) | 8.33 µM (active) |  | 14.8 µM (active) | 13.2 µM (active) | 2.64 µM (active)
8 | Nc1ccccc1NC(=O)c1ccc(CNC(=O)OCc2cccnc2)cc1 | inactive | 2.96 µM (active) | 0.372 µM (active) | 3.72 µM (active) | 0.833 µM (active) | 1.32 µM (active) |  | 2.64 µM (active) | 0.418 µM (active) | 0.469 µM (active)
9 | CCOc1ccccc1OCCNC(C)Cc1ccc(OC)c(S(N)(=O)=O)c1 (configuration not stated) | inactive | inactive | inactive | inactive |  | inactive | inactive | inactive |  | 
10 | Nc1nc(Nc2ccc(S(N)(=O)=O)cc2)nn1C(=O)c1c(F)cccc1F | inactive | 4.18 µM (active) | 2.64 µM (active) | 6.62 µM (active) | 2.09 µM (active) | 9.35 µM (active) |  | 5.9 µM (active) | 4.18 µM (active) | 3.32 µM (active)
11 | Cc1ccc(C(=O)Nc2ccc(CN3CCN(C)CC3)c(C(F)(F)F)c2)cc1C#Cc1cnc2cccnn12 | inactive | 1.48 µM (active) | 0.662 µM (active) | 2.64 µM (active) | 2.96 µM (active) | 1.66 µM (active) | 14.8 µM (active) |  | 2.09 µM (active) | 0.469 µM (active)
12 | COc1ccc(-n2nc(C(N)=O)c3c2C(=O)N(c2ccc(N4CCCCC4=O)cc2)CC3)cc1 | inactive | inactive | inactive | inactive |  | inactive | inactive | inactive | inactive | 
13 | O=C(c1cncc(Br)c1)N1CCC(N2CCCC2)CC1 | inactive | inactive | inactive | inactive | inactive | 16.6 µM (active) |  | inactive |  | 
14 | COc1ccc(C(=O)CC2(O)C(=O)Nc3c(Cl)ccc(Cl)c32)cc1 (configuration not stated) | inactive | 0.833 µM (active) | 3.72 µM (active) | 3.32 µM (active) | 0.526 µM (active) | 3.72 µM (active) | 1.32 µM (active) |  | 1.18 µM (active) | 
15 | CC(=O)Nc1sc2c(c1-c1nc3ccccc3s1)CNC2 | inactive | 20.9 µM (active) | 16.6 µM (active) | 23.5 µM (active) |  | 11.8 µM (active) |  |  | inactive | 
16 | Cc1cc(C(=O)N2CCN(c3cccc(Cl)c3)CC2)n(-c2ccccc2)n1 | inactive | 0.148 µM (active) | 0.833 µM (active) |  | 0.0332 µM (active) | 0.59 µM (active) | 0.264 µM (active) |  | 0.187 µM (active) | 
17 | COc1cc2nccc(Oc3ccc(NC(=O)C4(C(=O)Nc5ccc(F)cc5)CC4)cc3)c2cc1OC | inactive | 26.4 µM (active) | 18.7 µM (active) | 2.96 µM (active) | 1.87 µM (active) | 16.6 µM (active) |  | 5.26 µM (active) | 2.96 µM (active) | inactive
